Source: PubChem BioAssay AID1159580 (chemical genetic matrix, 2015)
Hit rate of the full screen: of about 5,500 compounds, about 2,000 (36%) were called active. Roughly 18% stayed inconclusive and do not appear here. Rule as the data show it: active = normalized growth mostly below about 0.91 (no sharp cut-off); inconclusive = no clear call, values can overlap the other calls; inactive = mostly above about 0.92. The list shows a part of the results.

Experiment: chemical genetic growth profiling, strain panel (AID 1159580);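 also: tested at 20 µM; growth read once vehicle control cultures reached saturation at 30 °C; 1 = growth at the plate median or of vehicle wells; lower values mean less growth of the strain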
Details: S. cerevisiae deletion strains, growth OD

Measured: normalized growth

COc1ccc(CNC(=O)/C=C/c2ccc3[nH]cc(CCN(C)C)c3c2)cc1
inactive: locus YAL040C, strain CLN3, stronger effect = lower value 1.1 | locus YCL061C, strain MRC1 (second series), stronger effect = lower value 0.991 | locus YER002W, strain NOP16, stronger effect = lower value 0.997 | locus YGR078C, strain PAC10, stronger effect = lower value 0.987 | locus YMR263W, strain SAP30, stronger effect = lower value 0.98 | locus YNL153C, strain GIM3, stronger effect = lower value 0.985 | locus YNL175C, strain NOP13, stronger effect = lower value 1.01 | locus YNL197C, strain WHI3, stronger effect = lower value 1 | locus YNL224C, strain SQS1, stronger effect = lower value 0.986 | locus YOR083W, strain WHI5 (second series), stronger effect = lower value 1.01

COC(=O)CC1C(C)(C(=O)c2ccoc2)CC2OCC34C(CC(=O)OC)C5(C)CC36OC3(C)OC1(C(OC(C)=O)C6(OC(C)=O)C5OC(=O)C(C)C)C24O3 (configuration not stated)
inactive: locus YAL021C, strain ccr4, stronger effect = lower value 0.995 | locus YAL026C, strain drs2, stronger effect = lower value 0.967 | locus YAL030W, strain snc1, stronger effect = lower value 0.975 | locus YBL061C, strain skt5, stronger effect = lower value 0.978 | locus YBR009C, strain hhf1, stronger effect = lower value 0.949 | locus YBR023C, strain chs3, stronger effect = lower value 0.987 | locus YBR171W, strain sec66, stronger effect = lower value 0.981 | locus YBR231C, strain swc5, stronger effect = lower value 0.993 | locus YBR279W, strain paf1, stronger effect = lower value 0.996 | locus YCL011C, strain gbp2, stronger effect = lower value 0.972 | locus YCL016C, strain dcc1, stronger effect = lower value 0.99 | locus YCL061C, strain MRC1, stronger effect = lower value 0.995 | locus YCL069W, strain vba3, stronger effect = lower value 0.979 | locus YCR088W, strain abp1, stronger effect = lower value 0.983 | locus YDL005C, strain med2, stronger effect = lower value 0.97 | locus YDL040C, strain nat1, stronger effect = lower value 0.986 | locus YDR001C, strain nth1, stronger effect = lower value 0.986 | locus YDR069C, strain doa4, stronger effect = lower value 0.99 | locus YDR137W, strain rgp1, stronger effect = lower value 0.975 | locus YDR159W, strain sac3, stronger effect = lower value 0.968 | locus YDR195W, strain ref2 0.944 | locus YDR297W, strain sur2, stronger effect = lower value 0.978 | locus YDR334W, strain swr1, stronger effect = lower value 0.969 | locus YDR335W, strain msn5, stronger effect = lower value 0.987 | locus YDR392W, strain spt3, stronger effect = lower value 0.911 | locus YEL003W, strain gim4, stronger effect = lower value 0.971 | locus YEL037C, strain rad23, stronger effect = lower value 0.967 | locus YEL061C, strain CIN8 (second series), stronger effect = lower value 0.975 | locus YER015W, strain faa2, stronger effect = lower value 0.987 | locus YER016W, strain bim1, stronger effect = lower value 0.98 | locus YER111C, strain swi4, stronger effect = lower value 0.959 | locus YER155C, strain BEM2 (second series), stronger effect = lower value 1.01 | locus YFR010W, strain ubp6, stronger effect = lower value 0.978 | locus YGL167C, strain pmr1, stronger effect = lower value 0.959 | locus YGL173C, strain kem1, stronger effect = lower value 0.97 | locus YGL227W, strain vid30, stronger effect = lower value 0.97 | locus YGL240W, strain doc1, stronger effect = lower value 0.988 | locus YGL253W, strain hxk2, stronger effect = lower value 0.966 | locus YHR013C, strain ard1, stronger effect = lower value 0.952 | locus YHR027C, strain rpn1, stronger effect = lower value 0.985 | locus YHR142W, strain chs7, stronger effect = lower value 0.994 | locus YJL092W, strain hpr5, stronger effect = lower value 0.987 | locus YJL095W, strain BCK1 (second series), stronger effect = lower value 0.993 | locus YJL115W, strain asf1, stronger effect = lower value 0.988 | locus YJL129C, strain trk1, stronger effect = lower value 0.975 | locus YJL154C, strain vps35, stronger effect = lower value 0.984 | locus YJL164C, strain tpk1, stronger effect = lower value 1 | locus YJL166W, strain qcr8, stronger effect = lower value 0.996 | locus YJL187C, strain SWE1, stronger effect = lower value 0.984 | locus YKL160W, strain elf1, stronger effect = lower value 1.01 | locus YKR026C, strain gcn3, stronger effect = lower value 0.976 | locus YKR091W, strain srl3, stronger effect = lower value 0.96 | locus YLL001W, strain dnm1, stronger effect = lower value 1.01 | locus YLL026W, stronger effect = lower value 0.993 | locus YLL041C, strain sdh2, stronger effect = lower value 0.996 | locus YLR027C, strain aat2, stronger effect = lower value 0.982 | locus YLR221C, strain rsa3, stronger effect = lower value 0.999 | locus YLR258W, strain gsy2, stronger effect = lower value 0.964 | locus YLR262C, strain YPT6 (second series), stronger effect = lower value 0.983 | locus YLR320W, strain mms22, stronger effect = lower value 0.993 | locus YLR342W, strain FKS1, stronger effect = lower value 0.963 | locus YLR357W, strain rsc2, stronger effect = lower value 1.02 | locus YLR370C, strain arc18, stronger effect = lower value 0.981 | locus YLR384C, strain iki3, stronger effect = lower value 0.97 | locus YML120C, strain ndi1, stronger effect = lower value 0.987 | locus YMR058W, strain fet3, stronger effect = lower value 0.975 | locus YMR125W, strain sto1, stronger effect = lower value 0.995 | locus YMR129W, stronger effect = lower value 0.966 | locus YMR205C, strain PFK2, stronger effect = lower value 0.957 | locus YMR231W, strain pep5, stronger effect = lower value 0.977 | locus YNL071W, strain lat1, stronger effect = lower value 0.982 | locus YNL209W, strain ssb2, stronger effect = lower value 0.988 | locus YNL248C, strain rpa49, stronger effect = lower value 1.02 | locus YNL322C, strain KRE1 (second series), stronger effect = lower value 0.969 | locus YNR049C, strain mso1, stronger effect = lower value 0.973 | locus YOR001W, strain rrp6, stronger effect = lower value 1.04 | locus YOR070C, strain gyp1, stronger effect = lower value 1.03 | locus YOR080W, strain dia2, stronger effect = lower value 0.982 | locus YOR083W, strain WHI5, stronger effect = lower value 1.01 | locus YOR106W, strain vam3, stronger effect = lower value 0.991 | locus YOR265W, strain rbl2, stronger effect = lower value 0.992 | locus YOR270C, strain vph1, stronger effect = lower value 0.856 | locus YOR290C, strain snf2, stronger effect = lower value 0.895 | locus YPL051W, strain arl3, stronger effect = lower value 0.993 | locus YPL078C, strain atp4, stronger effect = lower value 0.99 | locus YPL106C, strain sse1, stronger effect = lower value 0.985 | locus YPL240C, strain hsp82, stronger effect = lower value 0.947
